Assay [1] in a line: hESC survival regulators, cell-based (AID 493140; call rule not given here;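 note: cells exposed to compounds for four days before counting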). The settings on record: human embryonic stem cell survival screen; stronger effect = higher value.
Assay [2] is described as follows: sensitizers of A549 cells to miR-34 induction, primary screen, imaging, A549 dox-inducible miR-34, nuclei and caspase counts (AID 1347080). The settings on record: A549 miR-34 inducible, Hoechst nuclei count, 48 h.
A short description of assay [3]: liver-stage malaria parasite growth inhibition, primary screen, cell-based, HepG2, luciferase luminescence, HepG2 viability (AID 624349; in the data active = parasite load remaining mostly below about 12%, no sharp cut-off; inactive = mostly above about 10%;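 note: 100% = mean of DMSO negative control wells on the same plate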). The following applies: P. berghei liver stage in HepG2, luciferase luminescence, concentration not given here; parasite load remaining: stronger effect = lower value; viability: measured here: HepG2 viability without parasites.
Assay [4] in a line: kinase inhibitors against Plasmodium liver-stage infection, cell-based, known kinase inhibitor set, luminescence, hepatoma host viability (AID 624392; call rule not given here;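 note: infected cells incubated roughly two days before readout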). The following applies: Plasmodium liver stage in hepatoma cells, luciferase luminescence, concentration not given here; liver cell % of control: measured here: host liver cell viability; parasite % of control: stronger effect = lower value.

The nature of assay [5]: inhibitors of Cryptococcus chitosan production, flow cytometry, Cibacron Brilliant Red staining (AID 1347148; call rule not given here;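 note: compound exposure lasted three days at 37 degrees C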). The following applies: Cryptococcus neoformans chitosan, stronger effect = lower value; at 10 µM unless noted.
Assay [6] in a line: modifiers of HSF1 nuclear foci, imaging, Selleck Cancer Library (AID 1347162; in the data active = plate-normalised HSF1 focus index below about 0.46). The following applies: human cells, at 10 µM; SSMD: measured here: HSF1 foci SSMD mean; cell count: measured here: cell number; plate-normalised HSF1 focus index: stronger effect = lower value.
The mark [7] stands for this setting: stronger effect = lower value, cell number ratio, induced over uninduced.
Setting [8] is: measured here: relative caspase fold change +Dox/-Dox.
The mark [9] stands for this setting: measured here: total cells with miR-34 induction, stronger effect = lower value.
Where [10] appears, read: measured here: total cells without miR-34 induction.

The structures appear in SMILES notation. “And” between values parts separate entries of the source, which are not always exact repeats. Equal values may be shown once. The source made the active and inactive calls.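 Rule for the calls, unless noted: active = compounds whose cell count with miR-34 switched on is under 0.7 times the count with it off; inactive = the rest.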

The values below come from PubChem BioAssay.

Take `CCCCC[C@H](O)CC[C@H]1[C@H](O)CC(=O)[C@@H]1CCCCCCC(=O)O`: the survival in assay [1] is 89 (inactive). Moreover, the fold change was 0.898 (inactive) and 0.911 (inactive) in assay [2] (setting [7]); 0.955 and 1.31 in assay [2] (setting [8]). Besides, the cell count is 5150 and 5260 in assay [2] (setting [9]); 5740 and 5770 in assay [2] (setting [10]).
With `CCCCCCCCCCCCCCCCOCC(CO)OC(C)=O` (configuration not stated), the survival in assay [1] was 63.3 (inactive). Also, the values for the fold change in assay [2] (setting [7]) and in assay [2] (setting [8]) were 0.942 (inactive) and 1.66, respectively. Also, the cell count came out at 5510 in assay [2] (setting [9]) and 5840 in assay [2] (setting [10]).
`CC[C@H]1OC(=O)[C@H](C)[C@@H](OC2C[C@@](C)(OC)[C@@H](O)[C@H](C)O2)[C@H](C)[C@@H](O[C@@H]2O[C@H](C)C[C@H](N(C)C)[C@H]2O)[C@](C)(O)C[C@@H](C)/C(=N\OCOCCOC)[C@H](C)[C@@H](O)[C@]1(C)O` (some centres not stated): in assay [3], the parasite load remaining is 75.3% (inactive). Moreover, the viability in assay [3] is 93.9%. In addition, the results for the fold change in assay [2] (setting [7]) and in assay [2] (setting [8]) were 0.893 (inactive) and 1, respectively. Moreover, the cell count in assay [2] (setting [9]) is 9320; in assay [2] (setting [10]) it was 10400.
In the case of `CCCCCCCCCCCCCCCCOCC(CO)OC` (configuration not stated), the survival in assay [1] was 85.4 (inactive). The fold change is 1.02 (inactive) in assay [2] (setting [7]) and 1.45 in assay [2] (setting [8]). Also, the cell count in assay [2] (setting [9]) was 5930; in assay [2] (setting [10]), 5790.
As for `Clc1cnccn1`, in assay [1], the survival was 4.25 (inactive). Besides, the parasite load remaining in assay [3] is 81.6% (inactive). Besides, the viability in assay [3] was 71.5%. Also, the fold change in assay [2] (setting [7]) was 0.949 (inactive); in assay [2] (setting [8]) it was 0.524. Further, the figures for the cell count in assay [2] (setting [9]) and in assay [2] (setting [10]) were 9270 and 9770, respectively.
With `COC(=O)[C@@H]1CC(=O)O[C@H](C)C/C=C/C=C/[C@H](O)[C@H](C)C[C@H](CC=O)[C@H](OC2O[C@H](C)[C@@H](OC3C[C@@](C)(O)[C@@H](OC(=O)CC(C)C)[C@H](C)O3)[C@H](N(C)C)[C@H]2O)[C@H]1OC` (some centres not stated), the parasite load remaining in assay [3] is 340% (inactive). Moreover, in assay [3], the viability is 138%. For the same molecule, the results for the fold change in assay [2] (setting [7]) and in assay [2] (setting [8]) were 0.948 (inactive) and 3.35, respectively. In addition, the figures for the cell count in assay [2] (setting [9]) and in assay [2] (setting [10]) were 11900 and 12600, respectively.
As to `CC(C)(C)n1nc(Cc2cccc3ccccc23)c2c(N)ncnc21`, the parasite load remaining in assay [3] is 40.9% (inactive). Also, the viability in assay [3] turned out to be 75%. Besides, the values for the fold change in assay [2] (setting [7]) and in assay [2] (setting [8]) were 1.05 (inactive) and 1.15, respectively. In addition, the cell count in assay [2] (setting [9]) was 5260; in assay [2] (setting [10]) it was 5010.
In the case of `CCOC(=O)[C@H](CCc1ccccc1)N[C@@H](C)C(=O)N1C(C(=O)O)C[C@@H]2CCC[C@@H]21` (some centres not stated), in assay [1], the survival is 13.5 (inactive). Moreover, the parasite load remaining in assay [3] was 66.3% (inactive). Further, the viability in assay [3] turned out to be 72.7%. Further, the fold change in assay [2] (setting [7]) is 0.971 (inactive); in assay [2] (setting [8]), 0.659. Moreover, the cell count in assay [2] (setting [9]) is 9850; in assay [2] (setting [10]), 10100.
Turning to `CC1(C)S[C@@H]2[C@H](NC(=O)[C@H](N)c3ccccc3)C(=O)N2[C@H]1C(=O)OC1OC(=O)c2ccccc21` (some centres not stated), the survival in assay [1] is 7.92 (inactive). Besides, the parasite load remaining in assay [3] was 114% (inactive). The viability in assay [3] is 77.4%. The fold change was 0.95 (inactive) in assay [2] (setting [7]) and 0.554 in assay [2] (setting [8]). For the same molecule, the figures for the cell count in assay [2] (setting [9]) and in assay [2] (setting [10]) were 8670 and 9130, respectively.
As to `CCCCCC(=O)/C=C/[C@@H]1[C@@H](C/C=C\CCCC(=O)O)[C@@H](O)C[C@H]1O`, in assay [1], the survival is 66.1 (inactive). Further, the fold change is 1.04 (inactive) in assay [2] (setting [7]) and 1.11 in assay [2] (setting [8]). Moreover, the cell count in assay [2] (setting [9]) amounted to 6170; in assay [2] (setting [10]), 5940.
As for `CCCCCCCCCCCCCCCCOCC(COP(=O)([O-])OCC[N+](C)(C)C)OC` (configuration not stated), the survival in assay [1] was 64.4 (inactive). The fold change in assay [2] (setting [7]) was 0.921 (inactive); in assay [2] (setting [8]), 1.04. In addition, the cell count in assay [2] (setting [9]) was 5520; in assay [2] (setting [10]), 5990.
For `CO[C@H]1CC(O[C@@H]2/C(C)=C/C[C@@H]3C[C@@H](C[C@]4(CC[C@H](C)[C@@H](C5CCCCC5)O4)O3)OC(=O)[C@@H]3C=C(C)/C(=N/O)[C@H]4OC/C(=C\C=C\[C@@H]2C)[C@]43O)O[C@@H](C)C1O` (some centres not stated), the parasite load remaining in assay [3] was 170% (inactive) and 47% (inactive). In assay [3], the viability is 86.8% and 106%. Besides, the fold change was 0.877 (inactive) in assay [2] (setting [7]) and 3.74 in assay [2] (setting [8]). Moreover, the cell count is 9710 in assay [2] (setting [9]) and 11100 in assay [2] (setting [10]).
Turning to `CCC(NC(C)C)C(O)c1ccc(O)c2[nH]c(=O)ccc12` (configuration not stated), in assay [3], the parasite load remaining was 40.1% (inactive). Further, the viability in assay [3] was 98.2%. Further, the fold change in assay [2] (setting [7]) was 0.908 (inactive); in assay [2] (setting [8]) it was 1.47. Besides, the values for the cell count in assay [2] (setting [9]) and in assay [2] (setting [10]) were 11700 and 12900, respectively.
Regarding `O=c1cc(-c2ccc(O)cc2)oc2c(C3O[C@H](CO)[C@@H](O)[C@H](O)[C@H]3O)c(O)cc(O)c12` (some centres not stated), the survival in assay [1] is 3.5 (inactive). In addition, in assay [3], the parasite load remaining was 96.7% (inactive). Further, the viability in assay [3] was found to be 101%. For the same molecule, the fold change is 0.841 (inactive) in assay [2] (setting [7]) and 1.12 in assay [2] (setting [8]). For the same molecule, the cell count in assay [2] (setting [9]) worked out at 8230; in assay [2] (setting [10]) it was 9780.
As for `CC(C)=CCC/C(C)=C/CC1=C(C)C(=O)c2ccccc2C1=O`, in assay [3], the parasite load remaining is 76.4% (inactive). Further, the viability in assay [3] stood at 75.8%. Moreover, the fold change is 0.983 (inactive) in assay [2] (setting [7]) and 0.847 in assay [2] (setting [8]). The cell count came out at 6780 in assay [2] (setting [9]) and 6900 in assay [2] (setting [10]).
As for `CNS(=O)(=O)c1ccc(NC(=O)c2ccccc2C(=O)O)cc1` (tested in a mixture with another compound), the parasite load remaining in assay [3] was 59.7% (inactive). Further, the viability in assay [3] came to 106%. For the same molecule, the fold change is 0.903 (inactive) in assay [2] (setting [7]) and 3.2 in assay [2] (setting [8]). For the same molecule, the cell count in assay [2] (setting [9]) stood at 11500; in assay [2] (setting [10]) it was 12700.
Regarding `c1ccc(-c2[nH]ncc2-c2ccnc3ccccc23)nc1`, in assay [4], the liver cell % of control turned out to be 101% and the parasite % of control was 63.9% (inactive).
As for `C[C@@H](COc1ccccc1)N(CCCl)Cc1ccccc1`, the fold fluorescence in assay [5] was 6.47 [at 164.6 µM] (inactive).
On to `CCOC(=O)C1=C(O)C(=O)N(c2ccccc2)C1`, for which, in assay [6], the SSMD was determined as 2.7, the cell count is 7070 and the plate-normalised HSF1 focus index was 1.16 (inactive).
For `CCCCCCCCCCCCCCCCOC[C@@H](COP(=O)([O-])OCC[N+](C)(C)C)OC(=O)NC`, the fold fluorescence in assay [5] was 5.1 (inactive).
